Rows were chosen to be rich in hits. Some 4.7% of all compounds tested hit in one or more screens of this group.
Plk1 PBD FP = Plk1 polo box domain binding inhibitors, primary screen, biochemical, fluorescence polarization; Plk1 PBD phosphopeptide binding; Serine/threonine-protein kinase PLK1 (Homo sapiens), P53350; 97,000 compounds, 0.13% hits; inhibition, %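 (tested at about 20 µM)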; in the data active = inhibition above about 34%, passing the limit was not always enough
sdo1 growth = growth rescue of sdo1-depleted yeast, primary screen, S. cerevisiae, bone marrow failure model; S. cerevisiae sdo1-depleted JHY4D growth rescue, OD600 30 h; active compounds read high; pdr5 snq2 efflux-pump mutant strain; z-score at 10 µM; 140,000 compounds, 0.21% hits; AID 817, 2007;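 active = z-score above 3 at both the 24 hr and the 30 hr optical density reads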;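 note: z-score against mean and SD of all compound wells on the same plate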
Pyk2 oligo antag = antagonists of Pyk2 self-association, primary screen, Q293 cells, FERM NanoBiT luminescence, HTS. active compounds read low. z-score (the deposit names both 25 µM and 10 µM). 99,000 compounds, 0.83% hits;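 active = Z-score of -3 or lower, scaled per plate to the spread of control and sample wells; inactive = z-score above -3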;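 note: negative z-score means lost luminescence so less FERM oligomerization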
Target sequence (Q14289 whole entry, looked up): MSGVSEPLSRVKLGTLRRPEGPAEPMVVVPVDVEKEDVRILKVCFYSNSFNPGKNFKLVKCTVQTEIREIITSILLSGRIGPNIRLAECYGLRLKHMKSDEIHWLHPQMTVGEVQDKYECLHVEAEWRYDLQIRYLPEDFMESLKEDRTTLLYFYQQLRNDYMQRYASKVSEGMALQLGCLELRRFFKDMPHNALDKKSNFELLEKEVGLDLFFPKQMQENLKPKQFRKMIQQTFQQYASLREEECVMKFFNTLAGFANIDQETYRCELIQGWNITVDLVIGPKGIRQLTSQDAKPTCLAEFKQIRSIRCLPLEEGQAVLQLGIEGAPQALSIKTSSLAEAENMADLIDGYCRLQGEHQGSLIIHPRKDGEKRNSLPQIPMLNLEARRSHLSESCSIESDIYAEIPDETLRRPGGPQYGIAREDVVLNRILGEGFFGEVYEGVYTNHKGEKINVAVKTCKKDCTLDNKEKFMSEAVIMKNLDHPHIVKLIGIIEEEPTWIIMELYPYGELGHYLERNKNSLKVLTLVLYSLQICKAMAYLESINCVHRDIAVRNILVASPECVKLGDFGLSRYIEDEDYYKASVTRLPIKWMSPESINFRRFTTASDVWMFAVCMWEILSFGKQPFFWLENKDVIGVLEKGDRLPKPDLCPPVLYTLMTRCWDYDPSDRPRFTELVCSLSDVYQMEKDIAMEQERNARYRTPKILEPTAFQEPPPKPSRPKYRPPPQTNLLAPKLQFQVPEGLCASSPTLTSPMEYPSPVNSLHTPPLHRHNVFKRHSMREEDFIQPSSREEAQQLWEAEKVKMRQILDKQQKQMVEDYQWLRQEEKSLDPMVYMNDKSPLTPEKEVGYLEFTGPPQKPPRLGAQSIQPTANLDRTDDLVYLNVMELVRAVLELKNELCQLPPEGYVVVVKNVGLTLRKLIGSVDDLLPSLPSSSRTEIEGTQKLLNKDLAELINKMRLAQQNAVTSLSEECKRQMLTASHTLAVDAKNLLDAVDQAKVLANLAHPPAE
Cav3 T inh = Cav3.2 calcium influx blockers – cell-based, Fluo-4 calcium fluorescence, FDSS, MLSMR library, primary screen; Voltage-dependent T-type calcium channel subunit alpha-1H (Homo sapiens), O95180; Cav3.2-expressing cells; active compounds read low; B-score at 10 µM; 100,000 compounds, 4% hits; AID 449739, 2010;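 active = single-dose well whose peak fluorescence ratio is a statistical outlier from its plate by either plate-standardised score or position-corrected B-score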
hDAT+cocaine = changed hDAT dopamine uptake under cocaine IC80, either direction, primary screen, cocaine antagonist project, cell-based, LLC-PK1 hDAT, [14C]-dopamine uptake, MLSMR; Sodium-dependent dopamine transporter (Homo sapiens), Q01959; LLC-PK1 hDAT cells, [14C]-dopamine uptake with cocaine IC80; actives deviate in either direction; B-score at 10 µM; 110,000 compounds, 1.3% hits; AID 449768, 2010;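 active = Z score or B-score, a plate-position-corrected score, falls beyond the plate's 99.7% confidence bounds, in either direction; inactive = both scores lie inside the 99.7% bounds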;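 note: scored against the spread of the other compound wells on the same plate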
PLK1 kinase inh = human PLK1 kinase inhibitors, primary screen, biochemical, TR-FRET. recombinant PLK1 kinase, TR-FRET peptide phosphorylation. inhibition, % at 10 µM. 97,000 compounds, 0.53% hits;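 active = inhibition of 50% or more in the single-concentration screen; inactive = inhibition below 50%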;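 note: 0% = DMSO max control and 100% = H-89 dihydrochloride min control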
* = called active by the depositor.

What do the screens show for `COc1ccc(N=CC2=C(Nc3ccc(OC)cc3)c3c(C)nn(-c4ccccn4)c3CC2)cc1`?
Plk1 PBD FP: 3; Cav3 T inh: -4.2*; hDAT+cocaine: -0.002; PLK1 kinase inh: -2

What do the screens show for `O=C(NC(NC(=S)Nc1ccccc1)C(Cl)(Cl)Cl)c1cccc(Cl)c1` (stereo not given)?
Plk1 PBD FP: 9; sdo1 growth: -0.97; Pyk2 oligo antag: -2.7; Cav3 T inh: -1.6; hDAT+cocaine: -0.24; PLK1 kinase inh: -11

How did COc1ccccc1Nc1nc(N)nc(CN2CCC(Cc3ccccc3)CC2)n1 do in these assays?
Plk1 PBD FP: 10; sdo1 growth: -0.48; Pyk2 oligo antag: 0.41; Cav3 T inh: -5.2*; hDAT+cocaine: 1.3; PLK1 kinase inh: -11

How did Cn1c(=O)c2c(nc(NCc3ccc4c(c3)OCO4)n2Cc2ccccc2F)n(C)c1=O do in these assays?
Plk1 PBD FP: -5; sdo1 growth: -1.4; Pyk2 oligo antag: -1.4; Cav3 T inh: -0.87; hDAT+cocaine: 0.012; PLK1 kinase inh: -2

Results for CCC(C(=O)NNC(=O)c1cnccn1)c1ccccc1 (stereo not given) ?
sdo1 growth: 0.65

What do the screens show for `Cc1nc(SCC#N)c2c3c(sc2n1)CCC3`?
Plk1 PBD FP: 1; sdo1 growth: 0.79; Pyk2 oligo antag: 0.37; Cav3 T inh: -0.4; hDAT+cocaine: -0.086; PLK1 kinase inh: -1

What do the screens show for `COc1ccc(CC(=O)Nc2ccccc2C(=O)N2CCOCC2)cc1`?
sdo1 growth: 1.5

What do the screens show for `CN(C)CCN(C)Cc1ccccc1Sc1cccc2ccccc12`?
sdo1 growth: -0.25

What do the screens show for `CCN(CC)C(=O)CSc1nc2c(sc(=S)n2Cc2ccco2)c(=O)n1-c1ccccc1`?
Plk1 PBD FP: 8; sdo1 growth: -0.31; Pyk2 oligo antag: -0.48; Cav3 T inh: -2.7; hDAT+cocaine: 0.61; PLK1 kinase inh: 7

Results for O=C(Nc1nc2ccccc2s1)c1ccc(N2CCCCC2)c([N+](=O)[O-])c1 ?
sdo1 growth: -0.76

How did CC(=O)Oc1ccc(C(=O)Nc2cccc(C(=O)c3ccc(C)c(C)c3)c2)cc1 do in these assays?
PLK1 kinase inh: -11

What do the screens show for `COc1ccccc1Nc1nnc(SCc2cc(=O)n3cc(C)ccc3n2)s1`?
sdo1 growth: 0.5

What do the screens show for `O=C(/C=C/Nc1ccc(Cc2ccc(N/C=C/C(=O)C(F)(F)F)cc2)cc1)C(F)(F)F`?
sdo1 growth: -0.5

How did CCCOCCOC(=O)c1[nH]c2c(c1C)C(=O)CC(c1cc(OC)ccc1OC)C2 (stereo not given) do in these assays?
sdo1 growth: -1.2; Cav3 T inh: -5.3*; hDAT+cocaine: 1.7

What do the screens show for `COc1ccc(Cl)cc1N(C)C(=O)CCc1nc(-c2ccc(C)cc2)no1`?
Plk1 PBD FP: -8; sdo1 growth: -0.72; Pyk2 oligo antag: -2.6; Cav3 T inh: -5.7*; hDAT+cocaine: -0.044; PLK1 kinase inh: -13

What do the screens show for `Cc1cc(C(=O)CSc2nc(N)cc(N)n2)c(C)n1-c1cccc(F)c1`?
sdo1 growth: 0.4

Results for CCN(c1ccccc1)S(=O)(=O)c1ccc(C(=O)Oc2ccc(C(C)=O)cc2)cc1 ?
sdo1 growth: 0.31

What do the screens show for `O=C(Nc1nc2ccccc2n1CCOc1ccccc1)c1ccco1`?
Plk1 PBD FP: -6; sdo1 growth: -1.3; Pyk2 oligo antag: -1.6; hDAT+cocaine: 2.3*; PLK1 kinase inh: -3

What do the screens show for `CCN(CC)S(=O)(=O)c1cc(C(=O)Nc2cc(Cl)ccc2N2CCN(C)CC2)ccc1Cl`?
Plk1 PBD FP: 2; sdo1 growth: -2.4; Pyk2 oligo antag: -0.29; Cav3 T inh: -7.6*; hDAT+cocaine: 2.9*; PLK1 kinase inh: 9

How did O=C(NC(=S)NNC(=O)c1cccs1)c1ccc(Br)o1 do in these assays?
Plk1 PBD FP: -11; sdo1 growth: -0.13; Pyk2 oligo antag: 0.52; Cav3 T inh: -7.4*; hDAT+cocaine: -0.66; PLK1 kinase inh: -15

How did O=C(Nc1nncs1)c1ccc(S(=O)(=O)c2ccccc2)cc1 do in these assays?
Plk1 PBD FP: 2; sdo1 growth: 0.27; Pyk2 oligo antag: 0.49; Cav3 T inh: -0.083; hDAT+cocaine: -8.7*; PLK1 kinase inh: -14

How did CC1(C)Cc2c(sc3nc(SCC(=O)NCc4ccco4)n(-c4ccccc4)c(=O)c23)CS1 do in these assays?
Plk1 PBD FP: 20; sdo1 growth: -0.29; Pyk2 oligo antag: 0.83; Cav3 T inh: -2.6; hDAT+cocaine: 2.8*; PLK1 kinase inh: -16

How did CC1Cc2ccccc2N1C(=O)CSc1nnc2c(n1)[nH]c1ccc(F)cc12 (stereo not given) do in these assays?
Plk1 PBD FP: -8; sdo1 growth: -1.9; Pyk2 oligo antag: -0.7; Cav3 T inh: -5.9*; hDAT+cocaine: 0.26; PLK1 kinase inh: 4

Results for C#CCOCCOCCOCCNc1nc(N2CCN(C(=O)Cn3cc(CCCN=C(N)N)nn3)CC2)nc(N2CCN(C(=O)[C@H]([C@@H](C)CC)n3cc(CCCN=C(N)N)nn3)CC2)n1 ?
sdo1 growth: 0.02

What do the screens show for `CCn1c(SCC(=O)Nc2nccs2)nnc1-c1ccc(S(=O)(=O)N2CCCCCC2)cc1`?
Plk1 PBD FP: 1; sdo1 growth: 0.07; Pyk2 oligo antag: -1.5; Cav3 T inh: -0.97; hDAT+cocaine: -0.85; PLK1 kinase inh: 4

How did COc1ccc(C2N(Cc3ccccc3)CC(=O)N2/N=C(\C)c2ccccc2)cc1 (stereo not given) do in these assays?
sdo1 growth: 0.83

Results for CS(=O)(=O)NCC(c1ccco1)N1CCN(c2ccc(F)cc2)CC1 (stereo not given) ?
sdo1 growth: 0.26

How did COc1ccc(CC(=O)Nc2oc(-c3ccccc3)c(-c3ccccc3)c2C#N)cc1OC do in these assays?
Plk1 PBD FP: -29; sdo1 growth: -2.5; Pyk2 oligo antag: -3.3*; Cav3 T inh: -5.6*; hDAT+cocaine: 0.37; PLK1 kinase inh: -16

Results for Cc1ccc(NS(=O)(=O)c2ccc(NC(=O)c3cccs3)cc2)cc1 ?
Plk1 PBD FP: -5; sdo1 growth: -0.13; Pyk2 oligo antag: -0.35; Cav3 T inh: -0.39; hDAT+cocaine: -1.2; PLK1 kinase inh: -4

What do the screens show for `COc1ccc(C2CC(c3ccccc3)Nc3nc(NC(=O)c4cccs4)nn32)cc1` (stereo not given)?
Plk1 PBD FP: 4; sdo1 growth: 0.07; Pyk2 oligo antag: -3.5*; Cav3 T inh: -1.8; hDAT+cocaine: 1.6; PLK1 kinase inh: -10

Compound activity as filed in PubChem.
